# Assay outcomes as filed in PubChem.
# Cruzain inh Det: qHTS Assay for Promiscuous and Specific Inhibitors of Cruzain (with detergent); Cruzipain (Trypanosoma cruzi), P25779; purified cruzain, Z-FR-AMC fluorescence, 0.01% Triton; Potency, µM, inactives show max response, negative = inhibition, hits mostly inhibitors; 0.43% of 200,000 active;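 note: plate controls were neutral wells for no effect and buffer without enzyme for full effect; nearly all actives have a fitted effect of over 40% in size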
# Target sequence (P25779 123-467 limits assumed): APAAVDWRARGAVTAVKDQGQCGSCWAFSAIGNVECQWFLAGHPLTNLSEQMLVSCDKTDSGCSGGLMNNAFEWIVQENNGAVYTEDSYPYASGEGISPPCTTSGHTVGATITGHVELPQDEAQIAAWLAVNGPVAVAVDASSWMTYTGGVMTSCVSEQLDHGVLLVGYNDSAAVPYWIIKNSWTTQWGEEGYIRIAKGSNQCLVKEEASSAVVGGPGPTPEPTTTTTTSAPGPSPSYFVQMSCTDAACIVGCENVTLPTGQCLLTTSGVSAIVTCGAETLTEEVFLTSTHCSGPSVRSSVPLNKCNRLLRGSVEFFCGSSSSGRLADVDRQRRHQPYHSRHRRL
#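 Detergent-containing run (0.01% Triton X-100) in acetate buffer pH 5.5 with 5 mM DTT: enzyme at 1.5 nM final, 15 min compound preincubation at room temperature, then 2 uM Z-FR-AMC substrate. Activity taken as 60 s fluorescence increase at 360/450 nm.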
# Cruzain noTriton: qHTS Assay for Promiscuous and Specific Inhibitors of Cruzain (without detergent) | Cruzipain (Trypanosoma cruzi), P25779 | purified cruzain, Z-FR-AMC fluorescence, no detergent | Potency, µM, for the others: max response, negative = inhibition, most hits filed as inhibitors | 2.3% of 200,000 active;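 note: plate controls were enzyme without inhibitor for no effect and buffer without enzyme for full effect; nearly all actives have a fitted effect of over 40% in size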
#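 Purified cruzain at 1.5 nM, pre-incubated 15 min with compound at room temperature in 100 mM sodium acetate pH 5.5, 5 mM DTT, 0.00005% Triton X-100. Reaction started with 2 uM Z-FR-AMC; AMC fluorescence increase over 60 s gives rate.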
# Starred values were filed as active, the others as inactive; ? = inconclusive. Only some compounds are listed: those with a hit (about 2.5% of all), similar ones and a draw of the others. Calls come from the whole dose curve; as a rule, active = well fitted curve in the direction sought with a large enough effect; inconclusive = small, poorly fitted or top-dose-only effect, or another doubt; inactive = no such curve, though single readings can be large; an effect the other way counts as inactive or inconclusive. Potency is the fitted concentration of half-maximal effect.
SMILES,Cruzain inh Det,Cruzain noTriton
COc1ccccc1NS(=O)(=O)c1ccc(N/N=C/c2c(C)nn(-c3ccccc3)c2N2CCCC2)c([N+](=O)[O-])c1,-1%,3.2µM*
Cc1ccc(C(=O)NCC(=O)OC(C)C(=O)NCCC2=CCCCC2)cc1C (centres undefined),22µM*,?
Cc1ccc(NC(=O)c2c(C)oc3ccc(O)c(CN4CCCCC4)c23)cc1,-4%,-6%
Cc1ccc2c(C)c(C(=O)N(Cc3ccc(Cl)cc3)C3CCS(=O)(=O)C3)oc2c1 (centres undefined),-8%,28%
COc1ccc(/C=N/OCc2nc3c4c(ncn3n2)Oc2ccc3ccccc3c2C4c2ccccc2)cc1 (centres undefined),5%,1.6µM*
O=[N+]([O-])c1ccccc1N/N=C/c1c[nH]c2ccccc12,-5%,2%
CC(C)c1ccc(NC(=O)COC(=O)[C@H](CCC(N)=O)NC(=O)c2ccc(F)cc2)cc1,?,13%
Cc1sc(NC(=O)Cc2ccc3c(c2)OCO3)nc1-c1ccc2c(c1)CCN2C(=O)c1ccccc1F,-1%,7.9µM*
COc1ccc(NC(=O)CN2C(=O)CC(c3ccco3)Sc3ccccc32)cc1OC (centres undefined),-8%,?
O=C(CSc1oc(-c2ccco2)nc1S(=O)(=O)c1ccc(Br)cc1)c1ccc(Cl)cc1,-5%,20µM*
Cc1ccc2c(c1)C(c1ccc([N+](=O)[O-])cc1)=NNC(c1ccc(Br)cc1)=N2,0%,?
COc1ccc(Br)cc1C1CC(=O)N2CN(C)CSC2=C1C#N (centres undefined),-6%,2%
O=C(CCOc1ccccc1)N(Cc1cccnc1)c1nc2ccc(F)cc2s1,-13%,-22%
COc1ccccc1NC(=O)Cn1c(=O)c(CNc2ccccc2)cc2cc(OC)c(OC)cc21,-4%,?
c1ccc(-c2nc(NCC3CCCO3)c3ccccc3n2)nc1 (centres undefined),4%,0%
O=C1NC(=O)c2cc(Nc3ccccc3)c(Nc3ccccc3)cc21,-6%,20µM*
COC(=O)c1sccc1NC(=S)N1CCN(c2cccc(C)c2C)CC1,-2%,16µM*
COC(=O)c1ccc(-c2nc3cc(Cl)c(N)cc3s2)cc1,6%,7.9µM*
CCn1cnc2scc(-c3ccccc3)c2c1=O,4%,-11%
C[C@@H]1C(=O)CC2C(C)(C)CCC[C@]2(C)[C@@]1(O)CCc1ccoc1 (some centres undefined),-3%,-7%
Cc1ccccc1Cn1c2ccccc2c2cnn(CC(=O)NCCCc3ccccc3)c(=O)c21,-2%,1%
COc1ccc(OC)c(NC(=S)N(CCc2c(C)[nH]c3ccccc23)Cc2cccs2)c1,1%,?
Cc1nc(SCc2nc3ccccc3[nH]2)c2oc3ccccc3c2n1,?,16µM*
COCCNc1oc(-c2ccc(F)cc2)nc1C#N,-2%,1%
COc1ccc2[nH]c(=O)c(CN(Cc3cccs3)Cc3nnnn3Cc3ccccc3)cc2c1,-1%,3%
SMILES,Cruzain inh Det,Cruzain noTriton
c1ccc2sc(Nc3nc4cc5c(cc4s3)OCO5)nc2c1,1%,25µM*
CC1CCN(C(=O)CSc2nnc(NC(=O)Nc3ccccc3)s2)CC1,-3%,-2%
Cc1c(C)n(Cc2ccc(F)cc2)c2ccc(C(=O)Nc3ccc(Cl)cc3)cc12,3%,25µM*
CNC(=O)[C@H]1O[C@@H](n2cnc3c(N)ncnc32)[C@H](O)[C@H]1O,5%,7%
CN1CCN(C(=O)c2ccc(C3SCC(=O)N3Cc3ccco3)cc2)CC1 (centres undefined),3%,-5%
CCN(CC)S(=O)(=O)c1ccc(N=Nc2c(C)[nH]n(C(N)=S)c2=O)cc1,-25%,-19%
CC1=C(C(=O)Nc2ccccc2)C(C(C)C)n2nc(SCc3ccccc3C)nc2N1 (centres undefined),0%,?
Cc1ccc(OCC(=O)Nc2ccc(N3CCCC3)cc2)cc1C,?,2.5µM*
Cc1ccc(NC(=O)CSc2nnc(-c3ccco3)c(-c3ccco3)n2)cc1,25µM*,10µM*
O=S(=O)(c1ccc(Cl)cc1)c1nc(-c2ccccc2F)oc1NCc1ccccc1,-2%,-10%
Cc1cccc(NC(=O)CN2C(=O)N/C(=C/c3cc(C)n(C(C)C)c3C)C2=O)c1,-4%,-20%
CNC1=CN(O)C(c2ccccc2)=c2cc(Cl)ccc2=N1,-1%,-5%
Cc1ccc(-c2c(C(=O)N3CCN(c4ccc(F)cc4)CC3)oc(=O)c3ccccc23)cc1,2%,-4%
COc1ccc(Cl)cc1NC(=O)CN1c2ccccc2S(=O)(=O)c2ccccc21,-9%,20µM*
CCc1ccc(CNC(=O)c2cnc3c(C)cccn3c2=O)cc1,-6%,?
Cc1ccc(S(=O)(=O)NCC(=O)OCN2C(=O)c3ccccc3C2=O)cc1,22µM*,25µM*
C=CCNC(=O)c1ccc(-c2nc(-c3ccc(Cl)cc3Cl)cs2)cc1,4%,-15%
COc1cc(NC(=O)c2ccccc2)ccc1NC(=O)c1cc2ccccc2o1,1%,3%
Cc1ccc2c(Sc3ccc(Cl)cc3)c(C(=O)N3CCCCC3)[nH]c2c1,4%,10%
Cc1cc(C(=O)Nc2cnn(Cc3ccc(Cl)cc3Cl)c2)no1,-3%,-4%
CCc1ccccc1NC(=O)Cn1nnc2sc3c(c2c1=O)CCC(C(C)(C)C)C3 (centres undefined),-6%,?
Cc1ccc(Cl)c(OCC(=O)Nc2ccc3c(c2)OCCO3)c1,-1%,-6%
CC(C)c1cccc2cc3c(nc12)-c1cccc(=O)n1C3,-6%,?
CN1C2CC(OC(=O)C(CO)c3ccccc3)C[C@@H]1[C@H]1OC21 (some centres undefined),-1%,9%
COc1ccc(NC(=O)c2nc(S(C)(=O)=O)ncc2N(Cc2ccc(C)cc2)Cc2ccco2)cc1Cl,-3%,10µM*
SMILES,Cruzain inh Det,Cruzain noTriton
COC(=O)c1ccccc1NC(=O)Cc1nc(-c2ccccc2)sc1-c1ccc(C)cc1,-4%,25µM*
COc1ccccc1CCNC(=O)C(=O)NCC(c1cccs1)S(=O)(=O)c1cccs1 (centres undefined),-2%,8%
COCC(=O)NCc1nc2cccnc2n1Cc1ccc(F)cc1,1%,-10%
Cc1ccc(C)c(Nc2nnc(-c3ccc(C)c(S(=O)(=O)NCC4CCCO4)c3)c3ccccc23)c1 (centres undefined),-7%,3%
COc1ccccc1CNC(=O)CSc1nc2nc(C)c(Cc3ccccc3C)c(C)n2n1,2%,9%
Cc1ccc(C(=O)C(OC(=O)CNC(=O)c2ccc(Cl)cc2)c2ccccc2)cc1 (centres undefined),6.3µM*,10µM*
COc1ccc(N(CC(=O)N2CCN(c3ccc(F)cc3)CC2)S(=O)(=O)c2c(C)nn(C)c2C)cc1,-3%,?
Cc1cc2nc(NC3=NCN(CCN4CCOCC4)CN3)nc(C)c2cc1C,-7%,-6%
COc1ccc(-c2nc(-c3ccccc3)c(Nc3ccc4ccccc4c3)o2)cc1,2%,-24%
CCCOc1ccc(/C=C/C(=O)Nc2ccc([N+](=O)[O-])cc2)cc1,-11%,-27%
CCC(Sc1ncnc2sc3c(c12)CCCC3)C(=O)OC(C)C (centres undefined),-6%,-6%
O=C(c1cc2sccc2n1Cc1ccc(F)cc1)N1CCN(c2nc3ccccc3s2)CC1,-2%,13µM*
CCCC(C)C(=O)Nc1nc(C)c(-c2csc(Nc3ccc(Cl)cc3)n2)s1 (centres undefined),2%,10µM*
Cc1cccc(C(=O)Nc2ccc3oc(-c4cccc5c(Br)cccc45)nc3c2)c1,0%,?
O=C(O)/C(=C\c1ccccc1)Cc1ccccc1,6%,0%
